Sampled rows, rich in hits. Any-hit rate of the full collection: about 2.9%.
ABHD5-PLIN5 inh: blocks binding of human ABHD5 to perilipin-5 | Q00G26+Q8WTS1 | Split G. princeps luciferase complementation, luminescence, 4 h | inhibition, % at 4 µM | 0.78% of 360,000 active | AID 602281;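 active means inhibition above the mean inhibition across every tested compound plus 3 SD, cut at about 22% in these data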;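 further: 0% = DMSO only wells and the 100% control is not disclosed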
DAGLB inh: blocks human DAGLB lipase activity; Q8NCG7; HEK293T DAGLB membrane lysate, EnzChek fluorogenic substrate; inhibition, % at 5.17 µM; 0.059% of 340,000 active; in the data active means inhibition above about 34%;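 further: 0% = enzyme with vehicle and 100% = wells lacking enzyme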
Target sequence (Q8NCG7 whole entry, looked up): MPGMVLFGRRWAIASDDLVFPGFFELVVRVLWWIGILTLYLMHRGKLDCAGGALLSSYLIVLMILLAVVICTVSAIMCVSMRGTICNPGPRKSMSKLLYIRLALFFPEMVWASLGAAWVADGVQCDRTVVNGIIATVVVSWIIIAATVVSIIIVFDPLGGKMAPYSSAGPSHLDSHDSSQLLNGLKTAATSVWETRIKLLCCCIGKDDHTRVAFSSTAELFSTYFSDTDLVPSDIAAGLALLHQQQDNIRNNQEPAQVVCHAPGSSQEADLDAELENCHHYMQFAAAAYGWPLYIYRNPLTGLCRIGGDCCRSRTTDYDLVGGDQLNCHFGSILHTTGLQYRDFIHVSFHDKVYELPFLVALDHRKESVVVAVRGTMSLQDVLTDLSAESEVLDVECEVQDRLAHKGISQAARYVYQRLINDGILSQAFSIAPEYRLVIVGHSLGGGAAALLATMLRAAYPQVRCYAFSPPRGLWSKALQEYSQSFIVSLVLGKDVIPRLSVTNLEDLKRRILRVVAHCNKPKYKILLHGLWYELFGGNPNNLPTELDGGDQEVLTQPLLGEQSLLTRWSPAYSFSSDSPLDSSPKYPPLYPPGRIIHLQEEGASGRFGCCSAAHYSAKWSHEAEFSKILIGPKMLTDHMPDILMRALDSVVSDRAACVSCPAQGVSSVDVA
sPLA2-III inh: Blocks human group III sPLA2 activity | Q9NZ20 | QFRET BODIPY PC-A2 liposome hydrolysis, fluorescence | inhibition, % at 12.2 µM | 0.56% of 370,000 active | AID 743126;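 active means inhibition above mean plus 3 SD of compounds lying within the high and low control bounds, cut at about 19% in these data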;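 further: 0% = median of test compound wells and 100% = no enzyme DMSO wells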
H9c2 protect: protects H9c2 cardiomyocytes from peroxide injury | H2O2 injury protection, ATPLite, 2 h | protection from H2O2 cell death, % at 20 µM | AID 588492 | 0.63% of 360,000 active;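 active means compounds giving at least 50% protection of heart cells from peroxide-induced death in the single-dose screen, raw or plate-pattern-corrected value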;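 further: 0% = DMSO wells with peroxide and 100% = DMSO wells without peroxide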
Myeloid diff MLP: myeloid differentiation induction; calls only at 10 µM; ER-HoxA9 myeloid progenitors, lysozyme-GFP differentiation, flow cytometry; AID 624256; 1% of 360,000 active;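 active means normalized GFP-positive differentiation at or above the plate's own cutoff, the solvent-only control mean plus 3 SD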;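 further: cells exposed to compound for four days before flow analysis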
Rtt109 Vps75: C. albicans Rtt109 histone acetyltransferase inhibition; Q5AAJ8; 0.16% of 330,000 active; purified Rtt109/Vps75, ThioGlo CoA-SH fluorescence, 4 h; inhibition, % at 34.9 µM;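 active means inhibition of at least 50% in every replicate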
hGIII sPLA2 conf: human GIII-sPLA2 inhibition, confirmation; shares compounds with sPLA2-III inh; recombinant hGIII-sPLA2, BODIPY PC-A2 QFRET fluorescence; 34% of 2,000 active; inhibition, % at 12.2 µM;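 active means mean inhibition across triplicates above the hit cutoff set in the earlier primary screen, cut at about 19% in these data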;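 further: 0% = enzyme with DMSO and 100% = DMSO wells lacking enzyme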
535nm interf: 535nm fluorescence interference, HGIII-sPLA2 counter-screen. inhibition, % at 12.2 µM. BODIPY FL product fluorescence interference, QFRET. shares compounds with sPLA2-III inh. 8.5% of 2,000 active;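 active means average inhibition above the solvent-only control mean plus 3 SD, cut at about 6% in these data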;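 further: 0% = DMSO with substrate plus product and 100% = DMSO with substrate alone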
535nm interf DR: interferes with 535nm fluorescence in dose response counter-screen; shares compounds with sPLA2-III inh; BODIPY FL product fluorescence interference, cell-free; IC50, µM; 240 tested, under 10 active; AID 743455;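 active means IC50 at or below 10 µM; inactive means IC50 above 10 µM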
* hit, by the source's call; i = inactive; u = inconclusive; x = not tested or not shown.

SMILES	ABHD5-PLIN5 inh	DAGLB inh	sPLA2-III inh	H9c2 protect	Myeloid diff MLP	Rtt109 Vps75	hGIII sPLA2 conf	535nm interf	others
Cc1ccc(C)c(NC(=S)N/N=C/C(C)c2ccccc2)c1 (stereo unspecified)	-1	1	22*	-10	i	7	14	0
Cc1cnc(NC(=O)CSc2nnc3ncccn23)s1	-9	1	4	1	i	-4	x	x
CC(C)c1ccc(C2NC(=S)NC3=C2C(=O)CCC3)cc1 (stereo unspecified)	-5	1	24*	-3	i	-6	18	-3
C/C(Cl)=C\Cn1c(N2CCCC2)nc2c1c(=O)[nH]c(=O)n2C	0	0	6	-1	i	0	x	x
c1ccc2c3c(cc(N4CCOCC4)c2c1)OC1(N2CCOCC2)CCCCC1O3 (stereo unspecified)	-8	-2	10	-9	i	-2	x	x
COc1ccccc1-c1ccc(SCc2ccc(C)cc2)nn1	-2	-20	-5	-16	i	-4	x	x
NNC(=S)NCc1ccc2c(c1)OCO2	-5	-4	20*	1	i	-4	10	-6
COc1ccc(C(C)C)cc1-c1cccc2nncn12	6	x	21*	1	i	x	5	-6
Cn1nccc1C(=O)N1CCc2ccccc21	-4	0	87*	0	i	8	-1	-1
COc1ccc2[nH]c(=O)c(CN(CCc3cccc(C)c3)C(C)=O)cc2c1	2	1	-3	-4	i	12	x	x
CCCc1cc(=O)[nH]c(SCC(=O)NC2CCCCCCC2)n1	2	1	8	2	u	12	x	x
Cc1ccccc1/C=N/NC(=O)Cn1cnc([N+](=O)[O-])n1	3	3	8	4	i	-12	x	x
CNC(=S)NNC(=O)COc1ccc(C)c(C)c1	-3	1	28*	-13	x	6	26*	-1
CC(C)CNC(=O)CO/N=C/c1ccccc1Cl	-4	-2	-2	-3	i	-8	x	x
CC(=O)N1CCN(c2nc3ccc(Br)cc3s2)CC1	13	0	1	-14	i	7	x	x
CCOC(=O)N1CCC(N2Cc3cccc(C(=O)Nc4cccc(F)c4)c3C2=O)CC1	-2	1	6	4	i	3	x	x
Cc1cc(/C=C2\SC(=S)NC2=O)c(C)n1C1CC1	2	10	-1	-11	i	-5	x	x
O=[N+]([O-])c1ccc(NNS(=O)(=O)c2cc(Cl)ccc2Cl)nc1	-3	5	23*	-1	i	29	48*	72*
C=CCn1c(SCc2nc3ccccc3[nH]2)nnc1-c1ccc(OC)cc1	-7	-1	2	-2	i	2	x	x
Cc1cccc(C(=O)Nc2cccc(C(=O)N/N=C/c3ccncc3)c2)c1	2	-2	0	24	i	1	x	x
CCN(CC)S(=O)(=O)c1ccc(C)c(NC(=O)COc2ccc3c(C)cc(=O)oc3c2)c1	3	0	20*	-9	i	1	-12	-11
O=C(Nc1ccc(Br)cc1)c1cccc(-n2cnnn2)c1	1	0	-5	-3	i	-3	x	x
CC(CCc1ccccn1)C(=O)c1ccccc1 (stereo unspecified)	2	-1	5	4	i	9	x	x
CC(C)CN(CCCNC(=O)CN1N=C(c2ccc(Cl)cc2)CCC1=O)CC(C)C	-8	-4	25*	2	i	4	32*	-13
O=C1c2cccnc2-c2ncccc21	-1	-1	3	2	i	-3	x	x
SMILES	ABHD5-PLIN5 inh	DAGLB inh	sPLA2-III inh	H9c2 protect	Myeloid diff MLP	Rtt109 Vps75	hGIII sPLA2 conf	535nm interf	others
CCn1cc(C(=O)Nc2sc(C)c(C)c2C(=O)OC)cn1	0	-2	20*	19	i	3	-3	-12
COc1ccc(CCN(C(=O)c2cccc(F)c2)C2CC(=O)N(c3ccc(OC)cc3)C2=O)cc1 (stereo unspecified)	12	-1	-20	-14	i	0	x	x
COc1cc(OC)cc(-c2c(-c3cccs3)c3cc(-c4ccc5[nH]ccc5c4)ccc3n2C)c1	-14	-2	20*	-7	i	-16	37*	8.7*
COc1ccccc1N1CCN(c2nc(C)cc(C)c2C#N)CC1	-3	-5	-12	0	i	-2	x	x
COc1ccc(CN(CC(=O)NC2CCCC2)C(=O)c2onc(C(N)=O)c2N)cc1	-5	-4	7	0	i	x	x	x
Oc1c(Cl)cc(Cl)cc1/C=N/NC(=S)NC1CC2C=CC1C2 (stereo unspecified)	-8	34	45*	8	i	-39	61*	14*
Oc1ccccc1/C=N/NC(=S)NC1CC2C=CC1C2 (stereo unspecified)	-3	6	27*	23	i	7	21*	6.2*
CCC1CCCCN1C(=S)NCc1ccccc1 (stereo unspecified)	2	-1	24*	-1	i	-10	15	-7
CCOc1cc(/C=N/n2cnnc2)ccc1OS(=O)(=O)c1ccc(C)cc1	0	1	6	8	i	4	x	x
Oc1ccccc1/C=N/NC(=S)NCCc1ccccc1	-11	2	20*	12	i	-1	21*	7.3*
CC(C)n1cc(C(N)=S)c(=O)n(Cc2ccccc2)c1=O	1	-1	21*	10	i	5	12	-4
Cc1[nH]c2ccccc2c1/C=N/NC(N)=S	-6	3	21*	3	i	3	17	1
O=C(CN1C(=O)S/C(=C\c2ccccc2)C1=O)NNC(=O)c1ccccc1O	-2	9	23*	34	i	4	16	3
Cc1ccc(S(=O)(=O)NC(=O)C2(C)CCN2C(=O)c2ccccc2CCc2ccccc2)cc1 (stereo unspecified)	0	x	-16	0	i	x	x	x
Cc1nc2ccc(C(=O)N3CCN(c4ccccc4)CC3)cn2c1N(C)C(=O)CCc1ccccc1	-4	x	4	4	i	x	x	x
O=c1[nH]c2cc3c(cc2cc1CN(Cc1nnnn1CC1CCCO1)C1CCCC1)OCO3 (stereo unspecified)	-3	-1	9	27	i	-1	x	x

Assay outcomes (PubChem BioAssay)
